Out of some 360,000 compounds screened, about 3,100 (0.86%) were called active. The full list was thinned out, with actives kept by preference. Unmarked numbers belong to inactive results.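 Rule for the calls: active = inhibition or corrected inhibition above about 18%, plus a signal ratio from 0.5 to 1.5 (limit read from the data, passing the limit was not always enough); inactive = the rest.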
Each compound was assayed against Neuropilin-1 (Homo sapiens) (UniProt O14786) (assay: modulators of CendR peptide binding to NRP-1, primary screen, biochemical, fluorescence polarization, uHTS (AID 602438)). Conditions: FAM-RPARPAR peptide binding to NRP-1, fluorescence polarization; at 25 µM; active compounds read high.
Sequence of Neuropilin-1 (Homo sapiens) (O14786 whole entry, looked up): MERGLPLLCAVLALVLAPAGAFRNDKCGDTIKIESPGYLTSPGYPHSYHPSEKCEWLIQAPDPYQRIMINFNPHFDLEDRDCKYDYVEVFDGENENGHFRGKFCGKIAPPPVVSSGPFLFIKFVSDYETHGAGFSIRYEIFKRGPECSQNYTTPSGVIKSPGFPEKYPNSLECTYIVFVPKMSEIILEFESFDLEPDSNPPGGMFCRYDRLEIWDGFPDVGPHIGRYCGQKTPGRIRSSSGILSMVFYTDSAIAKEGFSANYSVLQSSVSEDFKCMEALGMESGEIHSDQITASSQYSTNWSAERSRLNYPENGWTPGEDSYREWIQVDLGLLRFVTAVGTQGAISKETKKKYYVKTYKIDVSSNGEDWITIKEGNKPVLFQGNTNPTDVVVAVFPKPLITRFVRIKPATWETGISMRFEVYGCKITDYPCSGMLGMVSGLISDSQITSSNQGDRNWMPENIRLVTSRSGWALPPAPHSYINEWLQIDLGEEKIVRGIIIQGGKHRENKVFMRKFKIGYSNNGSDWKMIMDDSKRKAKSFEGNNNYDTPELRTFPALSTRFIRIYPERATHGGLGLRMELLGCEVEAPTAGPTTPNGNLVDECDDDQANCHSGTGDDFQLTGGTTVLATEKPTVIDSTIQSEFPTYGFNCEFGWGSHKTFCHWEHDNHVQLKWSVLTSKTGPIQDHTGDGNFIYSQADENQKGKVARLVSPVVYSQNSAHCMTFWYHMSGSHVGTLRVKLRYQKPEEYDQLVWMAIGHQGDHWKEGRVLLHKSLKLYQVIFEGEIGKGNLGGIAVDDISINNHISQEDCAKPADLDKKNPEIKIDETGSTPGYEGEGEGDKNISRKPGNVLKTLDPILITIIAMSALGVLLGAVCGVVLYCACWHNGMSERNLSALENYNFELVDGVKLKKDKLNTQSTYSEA
Work on `Nc1nc2c(Br)ccc(Br)c2cc1C(=O)NCCc1ccccc1` yielded an inhibition of 6.1%. For `O=C(Nc1c2c(nn1-c1ccc(F)cc1)CS(=O)C2)C12CC3CC(CC(C3)C1)C2` (centres undefined), the inhibition was 5.1%. With `CCc1ccc(-c2nc(SCC(=O)NC3CCCC3)n[nH]2)cc1` the inhibition was -8.8%. `CCOc1cnc(C(=O)NNC(=O)c2ccccc2Br)o1` was tested, and the inhibition was 6.1%. `O=C(/C=C/c1cccs1)NCc1cccnc1` was tested, and the inhibition was -0.9%. For `O=C(Cc1ccccc1Cl)N1CCOCC1`, the inhibition was 45.9% (active). For `CCOc1ccc(-n2c(SC(C)C(=O)OC)nc3c(c2=O)SCC3)cc1` (centres undefined), the inhibition was -5.4%. In the case of `COc1ccccc1C1C(C(N)=O)=C(C)Nc2nc(CCCO)nn21` (centres undefined), the inhibition is reported as 3.8%. `COCCn1c(SCc2nc3cc(OC)c(OC)cc3c(=O)[nH]2)nnc1-c1ccncc1` was tested, and the inhibition was 14.6%. `N#Cc1ccc(C(=O)Nc2nc(-c3cccs3)c(C(=O)C(F)(F)F)s2)cc1` was tested, and the inhibition was 2.3%. `Cc1n[nH]c(=O)c2c(NC(=O)COC(=O)c3ncc(Cl)c(Cl)c3Cl)oc(C)c12` showed an inhibition of 4.1%. Work on `CC1(C)CN(c2ccc(-c3ccnc4ncnn34)cc2)C1=O` yielded an inhibition of 9.3%. In the case of `COc1ccccc1OCCC(=O)OCC(=O)NC(=O)NC(C)(C)C`, the inhibition is reported as -7.2%. For `COc1ccc(CCN=C2SCC(=O)N2C)cc1OC`, the inhibition was 0.9%. In the case of `COc1ccc(C(=O)NCc2ccc(Cl)cc2)cc1S(=O)(=O)N1CCCC1`, the inhibition is reported as 4.6%. In the case of `CCC(=O)c1cn(CCOc2ccccc2OC)c2ccccc12`, the inhibition is reported as -7%. In the case of `Cc1c(CC(=O)N2CCN(C(=O)C3COc4ccccc4O3)CC2)c(=O)oc2c(O)c(O)ccc12` (centres undefined), the inhibition is reported as -49.5%. Compound `O=c1nc(NO)ccn1C1CCCO1` (centres undefined) has an inhibition of 7.6%. With `CN(C)C(=O)COC(=O)c1cccc(S(=O)(=O)N2CC3(C)CC2CC(C)(C)C3)c1` (centres undefined) the inhibition was 9.7%. Work on `CCOC(=O)[C@@H]1[C@H]2COc3cc(OC)ccc3[C@@H]2N2C(=O)N(c3cccc(C)c3)C(=O)[C@@]12C` yielded an inhibition of 4.4%. `Cc1cc(C(=O)NNC(=O)CCC2CCCCC2)c(C)o1` showed an inhibition of 3.2%. `Cc1cccc(C)c1NC(=O)C(c1ccc(C(F)(F)F)cc1)n1c(=O)c(-c2ccco2)nc2ccccc21` (centres undefined) was tested, and the inhibition was -67%. `Cc1cccc(C)c1NC(=O)CS(=O)CC(=O)N1CCN(c2ccccc2)CC1` (centres undefined) showed an inhibition of 16%. `CC1CCN(C(=O)/C(=C\c2ccccc2F)NC(=O)c2ccccc2)CC1` showed an inhibition of 9.8%. Work on `C=C1C(=O)OC2C1CCC(C)=CCCC1(C)OC21` (centres undefined) yielded an inhibition of -0.7%. Work on `Oc1ccc(-c2nncn2-c2ccccc2)cc1` yielded an inhibition of 2.8%. `Cc1ccccc1C(=O)N1CCC(C(=O)Oc2ccc(C#N)cc2)CC1` was tested, and the inhibition was -0.1%. `Cc1cccc(C)c1NC(=O)CN1CCN(c2ccc(F)cc2)CC1` was tested, and the inhibition was 19.5% (active). In the case of `CN(C)/C(=N\OC(=O)c1ccccc1)c1nonc1N`, the inhibition is reported as 2%. `CC(C)NC(=O)c1ccccc1S(=O)c1ccccc1C#N` (centres undefined) gave an inhibition of -10.3%. With `COc1ccc(C(=O)N2CC3(C)CC2CC(C)(C)C3)cc1OC` (centres undefined) the inhibition was 33.3% (active). `CN(C)c1ccc(Nc2c3c4c(cccc4n(C)c2=O)C(=O)c2ccccc2-3)cc1` was tested, and the inhibition was 28.9% (active). In the case of `N/C(=N\OC(=O)Cc1ccc([N+](=O)[O-])cc1)c1ccccn1`, the inhibition is reported as -0.7%. Work on `Cc1nn(CCCC(=O)NCc2ccccc2Cl)c(=O)c2nccn12` yielded an inhibition of 3.3%. `O=C1CCC/C=C\C[C@@H](CC(=O)N(CCO)Cc2ccccc2)C(=O)NCCO1` gave an inhibition of 4.9%. Work on `Cc1cc(=O)[nH]c(SCc2ccc(Cl)cc2)n1` yielded an inhibition of 21.5%. `CCc1nonc1NC(=O)c1oc2ccc(Cl)cc2c1C` showed an inhibition of 13.2%. In the case of `CCCCN1CCNC1=S`, the inhibition is reported as -6.7%. For `COc1ccccc1NC(=O)CCCc1c[nH]c2ccccc12`, the inhibition was 65.3% (active). In the case of `CCOC(=O)C1(O)CC(C)=NN1C(=O)c1cccc(Br)c1` (centres undefined), the inhibition is reported as 26.7% (active). In the case of `CN1c2ccc(C=O)c3c(C=O)ccc(c23)N(C)C1(C)C`, the inhibition is reported as 56.9% (active). `O=C(C(NS(=O)(=O)c1cccc2nsnc12)c1ccccc1)N1CCN(c2ccccc2)CC1` (centres undefined) was tested, and the inhibition was 3.4%. Compound `COc1cc(OC)c2c(-c3cccc(-c4cccc(N)c4)c3)cc(=O)oc2c1` has an inhibition of -8.2%. In the case of `CCOC(=O)N1CCN(Cc2nc3c(c(=O)n(C)c(=O)n3C)n2Cc2ccccc2)CC1`, the inhibition is reported as -7.4%. Compound `COCCNC(=O)C1CCCN(Cc2ccccc2Cl)CC1` (centres undefined) has an inhibition of 2%. `Cc1ccc(NC(=O)CCN2C(=O)c3ccccc3C2=O)cc1C` showed an inhibition of 15.6%. In the case of `Cc1ccccc1NC(=O)c1cc(S(=O)(=O)N2CCOCC2)cs1`, the inhibition is reported as 15%. With `CN(C)CCOC(=O)C(c1ccccc1)C1(O)CCCC1` (centres undefined) the inhibition was 5.3%. Work on `COC(=O)Cc1ccc(OCC(=O)Nc2ccc(OC(F)(F)F)cc2)cc1` yielded an inhibition of 1.7%. Compound `COc1ccc(C)cc1N(CC(=O)NC(C)c1ccccc1)S(C)(=O)=O` (centres undefined) has an inhibition of 3.7%. `CC(C)Cn1cnc2c(SCc3ccc(Cl)cc3)nc(N)nc21` was tested, and the inhibition was 20.8% (active). `Cc1ccc(-c2nc(CS(=O)CC(=O)N3CCN(c4ncccn4)CC3)c(C)o2)cc1` (centres undefined) showed an inhibition of -11.2%. `Cc1ccc2c(c1)C1CN(C)CCC1N2C(=O)c1ccccc1NS(=O)(=O)c1ccc(F)cc1C` (centres undefined) was tested, and the inhibition was 37.9% (active). `O=C1CC2(CCCCC2)Oc2ccc(OCC(=O)N3CCOCC3)cc21` showed an inhibition of 0.6%. In the case of `CCN(Cc1ccccc1)S(=O)(=O)c1cc(C(=O)O)ccc1OC`, the inhibition is reported as 13.4%. `COc1ccc(C(=O)NC2CC(C)(C)NC(C)(C)C2)cc1OC` showed an inhibition of -3.8%. In the case of `CCOC(=O)C1(Cc2ccccc2C)CCCN(C(=O)CN2C(=O)CSC2=O)C1` (centres undefined), the inhibition is reported as 5.9%. Compound `CCN(CC)N=Nc1cccc(NC(C)=O)c1` has an inhibition of 1.7%. `O=C(O)c1ccccc1N=N/C(=N/Nc1cc(S(=O)(=O)O)ccc1O)c1ccccc1` was tested, and the inhibition was 41.5% (active). In the case of `COC(=O)c1cc(NC(=O)CN2CCC(C(N)=O)(N3CCCCC3)CC2)cc(C(=O)OC)c1`, the inhibition is reported as 20.2% (active). With `Cc1ccc(S(=O)(=O)NC(=O)c2cccc(C)c2)cc1` the inhibition was -0.5%. For `Cc1ccc(C=O)c([B-](F)(F)F)c1`, the inhibition was -8.7%. Compound `COc1ccc(O)c(/C=N/N=C/c2cccc([N+](=O)[O-])c2)c1` has an inhibition of 6.7%. `O=C(CSc1n[nH]c(-c2cccnc2)n1)Nc1ccnc2ccccc12` showed an inhibition of -6.1%. In the case of `O=S(=O)(c1ccc(Br)cc1)c1nc(-c2ccccc2)oc1N1CCOCC1`, the inhibition is reported as 0.9%. `CN1CCN(c2cc3c(cc2F)c(=O)c(C(=O)O)cn3CCF)CC1` showed an inhibition of 11.3%. Work on `COc1ccc(NC(=O)c2oc3ccc(S(=O)(=O)N4CCOCC4)cc3c2C)cc1` yielded an inhibition of 13.1%. With `Cc1ccc2c(c1)C1C[N+](C)(CC(=O)c3ccccc3)CCC1N2C(=O)c1ccccc1Cl` (centres undefined) the inhibition was 5.2%. In the case of `CCOC(=O)CSc1nccc(N(C)C)c1C#N`, the inhibition is reported as 25.2% (active). `COc1cc2c(cc1O)C(SC)=NC(C)(C)C2` was tested, and the inhibition was 9%. Work on `Cc1nc2c(-c3ccc(F)cc3)c(C)nn2c(C)c1CCC(=O)N1CCN(c2ccccn2)CC1` yielded an inhibition of -14.2%. Work on `CN(C)CCCNC(=O)c1cc(C(=O)Cc2ccc(Cl)cc2)c[nH]1` yielded an inhibition of 3.7%. `COc1cccc(NC(=O)N2CCC(NC(=O)C(Cc3cccc(C)c3)NC(C)=O)CC2)c1` (centres undefined) showed an inhibition of 9.8%. `COc1cccc(CNC(=O)C2CCN(S(=O)(=O)c3cccc4cccnc34)CC2)c1` was tested, and the inhibition was -3%. Compound `COC(=O)c1onc(-c2c(OC)cc(OC)cc2OC)c1C(=O)OC` has an inhibition of 2.6%. `CC(OC(=O)c1cccc(S(=O)(=O)N2CCOCC2)c1)C(=O)NCC1CCCCC1` (centres undefined) showed an inhibition of 8.2%. With `O=C(Nc1cccc(OCC(=O)N2CCOCC2)c1)C1CCCCC1` the inhibition was 21.3% (active). For `CNS(=O)(=O)c1cnccc1N1CCN(c2cccc(C)c2)CC1`, the inhibition was -5.1%. With `COc1nc(-c2ccc(Cl)cc2)ccc1-c1noc(-c2cccs2)n1` the inhibition was 49.1% (active). In the case of `COC(=O)c1cc(NC(=O)CN2CCN(C(C)=O)CC2)cc(C(=O)OC)c1`, the inhibition is reported as 3%. With `CCOC(=O)N1CCN(C(c2ccnc3ccccc23)c2nnnn2-c2c(C)cccc2C)CC1` (centres undefined) the inhibition was -13.7%. Compound `CC1=C(C(N)=O)C(c2sccc2C)n2nnnc2N1` (centres undefined) has an inhibition of -5.6%. For `CCNC(=O)COC(=O)/C=C/c1c(C)nn(Cc2cccc(OC)c2)c1Cl`, the inhibition was -6.8%. With `COc1ccccc1C(=O)COC(=O)CSCC(=O)Nc1cc(C)on1` the inhibition was -0.2%. With `CC(C)C1Cc2[nH][nH]c(=O)c2C(c2ccc(Cl)cc2)O1` (centres undefined) the inhibition was -4.6%. In the case of `COc1ccccc1-c1nnc2n1N=C(c1ccc(OC(F)F)c(OCC3CC3)c1)CS2`, the inhibition is reported as 18.8% (active). In the case of `CCc1oc(-c2ccc(OC)cc2)c(C(=O)OCCCCCO)c1C(C)OCCO` (centres undefined), the inhibition is reported as 23% (active). `O=C(O)c1ccc(COc2c(F)c(F)cc(F)c2F)o1` was tested, and the inhibition was 45.5% (active). With `CCOC(=O)/C=C/c1ccc(C(F)(F)F)cc1S(=O)(=O)NC(C)(C)C` the inhibition was 26.8% (active).

Reference: PubChem BioAssay AID602438 (Sanford-Burnham Center for Chemical Genomics, 2012)
